High-throughput results: PubChem, National Center for Advancing Translational Sciences (NCATS)
Compounds with a hit are over-represented: about 12% of the library has one in this group of screens.
BAZ2B block – qHTS Assay for Inhibitors of BAZ2B. 360,000 compounds, 4.4% hits. Potency, µM (top dose mostly 114 µM), for inactives: at the top dose activity change, negative = inhibition, hits mostly inhibitors. AID 504333, 2011. AlphaScreen BAZ2B-H3K14Ac peptide displacement; note: % is set by controls: 0 for no effect and ±100 for the full control effect; nearly all actives have a fitted effect of over 60% in size
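Protein-peptide AlphaScreen: BAZ2B 50 nM, b-H3K14Ac 50 nM, 1x PBS pH 7.4 + 0.01% Tween-20. Preincubation 30 min RT; cpd 30 min RT (top 110 uM); beads 20 min RT, light-protected.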
JMJD2A Tudor – qHTS Assay for Inhibitors of JMJD2A-Tudor Domain; AlphaScreen JMJD2A-Tudor / H3K4me3 peptide binding; 390,000 compounds, 4.4% hits; AID 504339, 2011; Lysine-specific demethylase 4A (Homo sapiens), O75164; Potency, µM (series often up to 114 µM), without a hit: at the top dose activity change, negative = inhibition, actives largely listed as inhibitors; note: % is set by controls: 0 for no effect and ±100 for the full control effect; nearly all actives have a fitted effect of over 50% in size
HP1b chromo inh – HTS for Inhibitors of HP1-beta Chromodomain Interactions with Methylated Histone Tails | Chromobox protein homolog 1 (Homo sapiens), P83916 | AlphaScreen HP1-beta / biotin-H3K9me3 peptide binding | Potency, µM (titrated, usually from 114 µM), for the others: at the highest dose activity change, negative = inhibition, usual class: inhibitors | 390,000 compounds, 0.56% hits; note: nearly all actives have a fitted effect of over 70% in size
Target sequence (P83916 whole entry, looked up): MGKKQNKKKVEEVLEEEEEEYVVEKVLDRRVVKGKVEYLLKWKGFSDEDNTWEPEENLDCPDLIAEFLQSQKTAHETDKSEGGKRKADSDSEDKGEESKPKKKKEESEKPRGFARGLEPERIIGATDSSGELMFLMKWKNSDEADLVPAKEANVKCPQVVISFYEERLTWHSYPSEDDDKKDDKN
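AlphaScreen: HP1-beta (50 nM) preformed 30 min with biotin-H3(1-18)K9me3 peptide (50 nM) in PBS pH 7.4, 0.01% Tween-20. Compound added for 30 min at RT, then streptavidin donor/nickel chelate acceptor beads (10 ug/mL) for 30 min.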
G9a block – qHTS Assay for Inhibitors of Histone Lysine Methyltransferase G9a; Histone-lysine N-methyltransferase EHMT2 (Homo sapiens), Q96KQ7; G9a H3K9 monomethylation, AlphaScreen, 2 h; Potency, µM (top dose mostly 102 µM), without a hit: at the highest dose activity, negative = inhibition, most hits filed as inhibitors; 350,000 compounds, 8.8% hits; AID 504332, 2011; note: % is set by controls: 0 for no effect and ±100 for the full control effect; nearly all actives have a fitted effect of over 75% in size
Target sequence (Q96KQ7 913-1193 limits assumed): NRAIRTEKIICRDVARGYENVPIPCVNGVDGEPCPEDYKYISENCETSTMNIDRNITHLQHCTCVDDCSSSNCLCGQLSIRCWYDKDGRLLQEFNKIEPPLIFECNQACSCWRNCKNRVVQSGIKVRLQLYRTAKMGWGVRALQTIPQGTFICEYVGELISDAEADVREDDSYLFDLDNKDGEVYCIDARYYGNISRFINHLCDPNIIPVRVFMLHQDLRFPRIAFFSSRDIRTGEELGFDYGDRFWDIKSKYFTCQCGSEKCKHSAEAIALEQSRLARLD
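G9a (20 nM) was preincubated 15 min with compound, then reacted 2 h at room temperature with 500 nM biotin-H3K9 peptide and 20 µM SAM. Monomethyl-H3K9 detected by AlphaScreen using anti-H3K9me1 antibody.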
TDP1 inh – qHTS Assay for Inhibitors of Tyrosyl-DNA Phosphodiesterase (TDP1). Tyrosyl-DNA phosphodiesterase 1 (Homo sapiens), Q9NUW8. recombinant TDP1, AlphaScreen DNA substrate cleavage. Potency, µM (series often up to 130 µM), for inactives: top-dose activity change, negative = inhibition, usual class: inhibitors. 350,000 compounds, 0.28% hits; note: % is set by controls: 0 for no effect and ±100 for the full control effect; nearly all actives have a fitted effect of over 40% in size
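Steps: enzyme plus compound, 15 min RT; add biotin/phosphotyrosine-FITC oligonucleotide (15 nM final), react 5 min; add donor/acceptor beads (10 ug/ml final), 10 min; read AlphaScreen. Tdp1 at 1 nM final.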
Sfp PPTase inh – qHTS Assay for Inhibitors of Bacillus subtilis Sfp phosphopantetheinyl transferase (PPTase); 4'-phosphopantetheinyl transferase ffp (Bacillus subtilis), Q9F4F7; Biochemical Sfp PPTase activity, qHTS; Potency, µM, without a hit: largest response in the series, negative = inhibition, usual class: inhibitors; 310,000 compounds, 3.5% hits;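 note: the enzyme is Sfp with the accession as filed and its product quenches rhodamine fluorescence; 0% = enzyme reaction without inhibitor and -100% = no enzyme wells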
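With Hepes-Na pH 7.6 buffer containing 10 mM MgCl2, Sfp (15 nM) modified BHQ-2-YbbR (12.5 uM) using rhodamine-CoA (5 uM). Two reads 30 minutes apart at 525/598 nm yielded each well's rate.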
* marks the source's active call; other numbers are inactive results; ? = inconclusive; nt = no result shown; ! = not confirmed by another sample; [ ] = remark or other dose. Calls come from the whole dose curve; as a rule, active = well fitted curve in the direction sought with a large enough effect; inconclusive = small, poorly fitted or top-dose-only effect, or another doubt; inactive = no such curve, though single readings can be large; an effect the other way counts as inactive or inconclusive. Potency is the fitted concentration of half-maximal effect.

SMILES	BAZ2B block	JMJD2A Tudor	HP1b chromo inh	G9a block	TDP1 inh	Sfp PPTase inh
Cc1ccc(-c2nc3ncccn3c2NC2CCCCC2)o1	-11%	-22%[57.1 µM]	-8%	?	5%	45µM*
Cc1sc2ncn(CC(=O)NCCCC(=O)N3CCN(Cc4ccc5c(c4)OCO5)CC3)c(=O)c2c1C	-16%	-15%	12%	-8%	6%	24%
Cc1ccc(CN2C(=O)N/C(=C\c3cccn3-c3cccc(C(=O)O)c3)C2=O)cc1	35µM*	45µM*	?	16µM*	0%	50µM*
CCC(CC)C(=O)N1CCc2cc(OC)c(OC)cc2C1COc1ccc(C(=O)OC)cc1 (centres undefined)	-31%	-34%	23%	-5%[59 µM]	8%	nt
CCCn1cc(SCC(=O)Nc2ccc3c(c2)OCO3)c2ccccc21	?	?	8%	?	3%	10%
O=C(CSc1nnnn1-c1ccc(C(=O)O)cc1)NC1CCCCC1	2%	-11%	25%	1%	-7%	16%
O=C1C=C(NCc2ccc(Cl)cc2)CC(c2ccco2)C1 (centres undefined)	50µM*	?	?	0%[59 µM]	-8%	6%
N#Cc1cc2c([nH]c1=S)CCCCCC2	-4%	3.2µM*	?	?	1%	10µM*
O=C(Nc1cc(S(=O)(=O)N2CCCCC2)ccc1N1CCCCC1)c1ccncc1	-18%	-23%	7%	-3%[12.7 µM]	5%	-5%
FC(F)(F)c1ccccc1CN1CCN(C2CCCCCC2)CC1	50µM*	6.3µM*	?	2.5µM*	-2%	-60%
C/C=C/C=C/C(=O)Nc1nccs1	-4%	?	24%	-11%[59 µM]	-1%	35µM*
Cc1ccc(C(C)C)c(OCCNC(=S)Nc2cccc3ccccc23)c1	-14%	-24%	13%	22%[12.7 µM]	12%	8%
Cc1ccc(CN2C(=O)c3ccccc3Sc3ccc(C(=O)OCc4ccco4)cc32)cc1	-15%	-15%	21%[57 µM]	5%[59 µM]	-1%	nt
COc1ccc(/C=C2\Sc3ccc(C(=O)N4CCN(Cc5ccccc5)CC4)cc3N(C)C2=O)cc1OC	?	?	-28%[57 µM]	71µM*	7%	-2%
Cc1c(NC(=O)c2cc(-n3cnnc3)ccc2Cl)cccc1-c1nc2ccccc2o1	-5%	-10%	14%	2.5µM*	-8%	-17%
CO[C@@H]1COC(=O)[C@H]2CCCN2C(=O)C/C=C\[C@@H](C)[C@H](OC)COC(=O)[C@H]2CCCN2C(=O)C/C=C\[C@H]1C	nt	nt	nt	nt	7%[21 µM]	-14%
CCOC(=O)c1cccc(NC(=O)CCn2cccc2)c1	?	-34%	-4%	40µM*	0%	16%
COc1ccc(-c2cn3c(n2)sc2cc(C(=O)NCc4cccs4)ccc23)cc1	0%	-4%	22%	-6%[59 µM]	-1%	nt
CC(=O)N1Cc2cc([N+](=O)[O-])ccc2Oc2ccccc21	-9%	2%	20%	-1%	0%	13%
Cc1ccc(-c2nc3ccccc3[nH]2)cc1NC(=O)/C=C/c1ccco1	50µM*	?	-21%	-6%[2.33 µM]	0%	50µM*
CCn1ccc2cc(S(=O)(=O)N3CCCN(C(=O)Nc4cccc(SC)c4)CC3)ccc21	-14%	-12%	18%[57 µM]	2%[59 µM]	1%	nt
CCOC(=O)c1cnc(SCC(=O)c2ccccc2)nc1N	nt	-20%	3%	28µM*	2%	45µM*
COC(=O)CN(C(=S)Nc1ccc(F)cc1)C1CC(=O)N(c2ccc(OC)cc2)C1=O (centres undefined)	4%	-26%	1%	40µM*	1%	31%
O=C(CN1CCCCCCC1)N/N=C/c1ccc(F)cc1F	-6%	?	?	22µM*	-2%	-2%
Cc1c(Cl)cccc1Nc1ccccc1C(=O)O	-33%	-10%	17%	45µM*!	1%	5%
SMILES	BAZ2B block	JMJD2A Tudor	HP1b chromo inh	G9a block	TDP1 inh	Sfp PPTase inh
O=S(=O)(c1ccc2c(c1)OCCO2)N1CCN(S(=O)(=O)c2ccccn2)CC1	nt	-6%	39%	nt	2%	nt
CC(=O)c1ccc(NC(=O)CN2C(=O)CCc3ccccc32)cc1	-14%	-21%	31%	-21%[59 µM]	8%	nt
CCN(CC)CCn1c(NCc2nc3ccccc3n2Cc2ccccc2)nc2ccccc21	?	?	6%	?	7%	2%
O=C(COC(=O)c1cc(-c2ccccc2)nc2ccccc12)c1ccc(Br)cc1	12%	5%	37%	28%[59 µM]	3%	nt
CC(C(=O)NC1CCCC1)N(C(=O)CS(=O)CC(=O)Nc1ccc(F)cc1)c1ccc2c(c1)OCCO2 (centres undefined)	?	-12%	22%	-7%[0.501 µM]	5%	-11%
CCOC(=O)c1c(NC(=O)c2ccccc2N(C)S(=O)(=O)c2ccccc2)sc2c1CCCC2	-3%	-9%	47%	35%[59 µM]	-3%	12%
Cc1cc(C)c(S(=O)(=O)Nc2nnc(C3CCCCC3)s2)c(C)c1	-38%	-5%	17%	71µM*	5%	5%
COc1ccc(-n2ncc3c2CC(C)(C)CC3NC(=O)c2ccoc2C)cc1 (centres undefined)	?	-7%	8%	6%	6%	5%
O=C(c1cc(-c2ccco2)nc2ccccc12)N1CCCC(C(F)(F)F)C1 (centres undefined)	50µM*	40µM*	-18%	13%[12.7 µM]	nt	nt
COc1ccc(C(=O)/C=C2/C(=O)Nc3ccccc32)c(OC)c1	?	-22%	-33%	-41%[12.7 µM]	nt	56µM*
Cc1ccc(Cl)cc1N1CCN(C(=O)c2ccc3c(c2)N(Cc2ccccc2)CCS3)CC1	-30%	-31%	23%	?	1%	nt
CC(=O)NCc1ccc(C(=O)CSc2nnc(C3CC3)n2C2CC2)cc1	-4%	22µM*	1%	?	2%	nt
Cc1ccc(-n2nnnc2CNC(=O)c2ccccc2S(C)(=O)=O)cc1C	2%	-6%	26%[57 µM]	-9%[59 µM]	5%	nt
COc1cc([N+](=O)[O-])cc(/C=N\NC(=O)C2COc3ccccc3O2)c1O (centres undefined)	40µM*	56µM*	23%	?	8%	23%
O=C1CS/C(=N/N=C/c2ccccc2)N1c1ccc(O)cc1	10%	-14%	21%	nt	nt	10%
CC(c1ccco1)N(C(=O)c1ccccc1NS(=O)(=O)c1ccc(Cl)cc1)c1ccccn1 (centres undefined)	-34%	-34%	-2%	?	3%	24%
CCOc1cc(-c2sc(Nc3ccc(CC)cc3)n[n+]2-c2ccccc2)ccc1OC	?	?	-12%	-11%[2.33 µM]	2%	nt
